Source: PubChem BioAssay (NCI)
Compounds without any hit were thinned out: in the full panel of roughly 83,000, 20% have a hit.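 96-well plates, one dose, 48 hours. Percent growth reported; active if below 10.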 The source made the active and inactive calls.

System: HS 578T breast
Assay: NCI-60 one-dose screen, 48 h (100 = growth as untreated, 0 = no growth, -100 = all killed)
Details: 10 µM unless noted

Structure (SMILES) | growth
O=C(NNC(=O)N1c2ccccc2C=Cc2ccccc21)c1ccc2ccccc2c1 | 101% (inactive)
CCOC(=O)C1C(=O)C=C(c2ccc(OC)cc2)CC1c1sc(N(C)Cc2ccccc2)nc1Cl (centres undefined) | 49.2% (inactive)
CCc1cnc(=S)n(-c2ccccc2)c1 | 108% (inactive)
CCN(CC)c1ccc2[nH]c3c(C(N)=O)cc(=O)c(=O)c=3oc2c1 | 2.92% (active)
CC1(C)C(=O)/C(=C\c2ccc(C(F)(F)F)cc2)C[C@]2(C)[C@H]3CC[C@@H]4[C@H]5[C@H](C(=O)/C=C/c6ccc(C(F)(F)F)cc6)CC[C@]5(CO)CC[C@@]4(C)[C@]3(C)CC[C@@H]12 | 95.8% (inactive)
O=[N+]([O-])c1ccc(Sc2ncccn2)c([N+](=O)[O-])c1 | 88.6% (inactive)
CC(C)(C)OC(=O)NC(CSCc1ccccc1)C(=O)ON1C(=O)CCC1=O (centres undefined) | 115% (inactive)
C/C(=C\c1ccc(OCC(=O)O)c(Cl)c1Cl)[N+](=O)[O-] | 107% (inactive)
CC(C)CC1NC(C)(C)CO1 (centres undefined) | 142% (inactive)
CC(NNC(C)c1ccccc1)c1ccccc1 (centres undefined) | 128% (inactive)
CC(C)(C)n1cc(-c2ccnc(NCCCNS(=O)(=O)c3ccc(C(F)(F)F)cc3)c2)c(-c2cccc(O)c2)n1 | 23.5% (inactive)
CC(C)(C)n1cc(-c2ccnc(NCCCNS(=O)(=O)c3ccc(Br)cc3)c2)c(-c2cccc(O)c2)n1 | 16.9% (inactive)
Cn1cc(-c2cnc3ccc(NC(=O)Nc4ccc(F)c(Br)c4)cc3n2)cn1 | 37.4% (inactive)
CC(C)(C)c1[nH]nc2c1C(c1cc3ccccc3[nH]c1=O)Nc1cc(C(=O)Nc3ccc(Cl)cc3)ccc1N2 (centres undefined) | 52.6% (inactive)
O=C([O][Sn]([O]C(=O)c1ccccn1)([c]1ccccc1)[c]1ccccc1)c1ccccn1 | 88.5% (inactive)
CC(C)(C)N1CCC1C(N)=O (centres undefined) | 111% (inactive)
CC(C)(C)n1cc(-c2ccnc(NCCCNS(=O)(=O)c3ccc(Cl)cc3)c2)c(-c2cccc(O)c2)n1 | -12.2% (active)
O=C(Nc1ccc(NCCN2CCOCC2)nc1)c1ccc([N+](=O)[O-])cc1 | 104% (inactive)
COc1cc(-c2ncn(/C=C\C(=O)OC(C)C)n2)cc(C(F)(F)F)c1 | -7.75% (active)
O=C(NNC(=O)N1c2ccccc2C=Cc2ccccc21)c1ccccc1 | 109% (inactive)

Structure (SMILES) | growth
CC(C)(C)n1cc(-c2ccnc(NCCNS(=O)(=O)c3ccc(Cl)cc3)c2)c(-c2cccc(O)c2)n1 | 66% (inactive)
Clc1ccccc1-c1nc2ccccc2[nH]1 | 113% (inactive)
CC(C)(C)n1cc(-c2ccnc(NCCNS(=O)(=O)c3ccc(C(F)(F)F)cc3)c2)c(-c2cccc(O)c2)n1 | 47.3% (inactive)
CC(=O)Oc1csc(N(C(C)=O)c2cc(C(=O)O)cc(C(=O)O)c2)n1 | 95.3% (inactive)
COc1ccncc1S(=O)(=O)NC(=O)Nc1ccc(Cl)c(Cl)c1 | 93.9% (inactive)
COc1ccc(-c2nc(/C=N/Nc3cc(C)nc4ccc(Cl)cc34)c(C)o2)cc1 | -29.3% (active)
COc1ccc(C(=O)N2NC(=O)/C(=C/c3ccccc3F)N=C2c2ccccc2)cc1 | 110% (inactive)
CCOC(=O)CC(=O)OC | 114% (inactive)
CN1C=CN(Cc2ccc(-c3ccccn3)nc2)[CH-]1.CN1C=CN(Cc2ccc(-c3ccccn3)nc2)[CH-]1.[Au+3] | 79.2% (inactive)
COc1cccc(/C=C2\Oc3cc(OCCCN4CCCC4)ccc3C2=O)c1OC | 93.9% (inactive)
O=C1C(Cl)=C(Nc2ccccn2)C(=O)c2ccccc21 | -9.73% (active)
Cc1ccc2[nH]c(=O)c3c(c2c1)Oc1ncn2nc(-c4ccco4)nc2c1C3c1ccc(Cl)cc1 (centres undefined) | 93% (inactive)
COc1ccc(C2CC(c3ccc(OC)cc3OC)=NN2c2ccc(S(N)(=O)=O)cc2)cc1 (centres undefined) | 103% (inactive)
c1ccc(-c2nnc(-c3ccccn3)s2)nc1 | 142% (inactive)
Clc1cc2c(nn1)Nc1ccccc1S2 | 102% (inactive)
O=[N+]([O-])c1cc(S(=O)(=O)Oc2ccccc2)ccc1Cl | -7.12% (active)
COc1cc(/C=N\NC(=O)CN2CCN(c3cc4c(cc3F)c(=O)c(C(=O)N/N=C/c3cc(OC)c(OC)c(OC)c3)cn4C3CC3)CC2)cc(OC)c1OC | -0.587% (active)
NC1=C(/C(N)=N/O)C(c2ccccc2)c2ccc3ccccc3c2O1 (centres undefined) | 13.4% (inactive)
OCc1ncc(-c2ccccc2)s1 | 108% (inactive)
